This is an account of results in PubChem BioAssay (NCI).

This is part of a sample that, as a whole, favours compounds with a hit. Of some 79,000 tested, about 15% had one in any assay. Values without a mark were called inactive. Activity calls are given as the source filed them. Cut-off read from the data, not from the text of the source: active = growth inhibition above about 70%; inactive = the rest.

The nature of the assay: NCI Yeast Anticancer Drug Screen. Data for the CLN2oe strain (AID 163).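 Note: 0% = growth of vehicle-only control cultures.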 The following applies: S. cerevisiae CLN2oe strain, stronger effect = higher value. Here is the method:
Growth inhibition of yeast strains with defined genetic alterations is measured as a screen for potential anti-cancer activity. Selected strains with alterations in DNA damage repair or cell cycle control were exposed to compounds and growth inhibition was measured relative to vehicle treated controls. The strain used in this assay is CLN2oe

In the case of `c1ccc2nc3c(nc2c1)sc1ccccc13`, the growth inhibition was -2% (at 1.2 µM); 6% (at 3.7 µM); 28% (at 11.0 µM); 37% (at 33.0 µM); 34% (at 100.0 µM).
As for `CC1=COC2=C(C)C(=O)C(=O)c3c(C)ccc1c32`, the growth inhibition by setting is: (at 1.2 µM) 37%; (at 3.7 µM) 44%; (at 11.0 µM) 36%; (at 33.0 µM) 77% (active); (at 100.0 µM) 95% (active).
The matching figures for `CCC(=O)Nc1ccc(N=NN(C)C)cc1`: -11%, -9%, -11%, 21% and 97% (active).
Regarding `Cc1c2cc[n+](CCO)cc2c(C)c2c1[nH]c1ccc(O)cc12`, the growth inhibition was -11% (at 1.2 µM); -32% (at 3.7 µM); -17% (at 11.0 µM); -9% (at 33.0 µM); 3% (at 100.0 µM).
On to `CCCCCCCC/C=C\CCCCCCCCN`, for which the growth inhibition by setting is: (at 1.2 µM) 17%; (at 3.7 µM) 11%; (at 11.0 µM) 28%; (at 33.0 µM) 98% (active); (at 100.0 µM) 97% (active).
Turning to `CC(C)N(CCCNc1c2ccccc2nc2cccc([N+](=O)[O-])c12)C(C)C`, the growth inhibition (at 1.2 µM) was -9%; the growth inhibition (at 3.7 µM) was -12%; the growth inhibition (at 11.0 µM) was 51%; the growth inhibition (at 33.0 µM) is 91% (active); the growth inhibition (at 100.0 µM) was 96% (active).
The corresponding values for `CN1C(=O)C(CC(=O)O)NC1=S` (stereo not given) are -3%, -3%, -1%, -2% and 2%.
Take `O=C(CCSC1=NCCCN1)c1ccc(F)cc1`: the growth inhibition reads like this: (at 1.2 µM) -6%; (at 3.7 µM) -7%; (at 11.0 µM) -24%; (at 33.0 µM) 14%; (at 100.0 µM) 98% (active).
